About 83,000 compounds went through this panel and 20% of them were active in at least one assay; those are over-represented in the sample as a whole.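 Activity criterion: percent growth below 10, measured after cells in 96-well plates were exposed to a single compound concentration for 48 hours.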 Unmarked numbers belong to inactive results. The source made the active and inactive calls.

Holding throughout (experiment): NCI-60 one-dose screen, 48 h (100 = growth as untreated, 0 = no growth, -100 = all killed)
What all share (conditions): 10 µM unless noted

In experiment [1] the test system is HCT-15 colon.
Experiment [2] concerns SNB-19 CNS.
The subject of experiment [3] is U251 CNS.
In experiment [4] the test system is PC-3 prostate.
The test system of experiment [5] is SK-MEL-5 melanoma.
Experiment [6] concerns UACC-62 melanoma.
For experiment [7], the system named is SK-MEL-28 melanoma.
The subject of experiment [8] is SK-MEL-2 melanoma.
The test system of experiment [9] is EKVX NSCLC.
The subject of experiment [10] is SN12C renal.
The subject of experiment [11] is UO-31 renal.
Experiment [12] concerns TK-10 renal.
For experiment [13], the system named is CAKI-1 renal.
The test system of experiment [14] is A498 renal.
Experiment [15] has as its system CCRF-CEM leukemia.
Experiment [16] deals with MOLT-4 leukemia.
Experiment [17] deals with LOX IMVI melanoma.
For experiment [18], the system named is ACHN renal.

Turning to `N=C(N)c1ccc(-c2cc(Cl)cc(Cl)c2)cn1`, the growth in experiment [1] was 86.4%; in experiment [2], 92.7%; in experiment [3], 97.3%; in [4], 80%; in [5], 89.3%; in [6], 97.2%. The growth in experiment [7] is 97.3%; in [8], 101%; in experiment [9], 80.4%; in experiment [10] it was 91.6%; in experiment [11], 70.2%; in [12], 115%. The growth in experiment [13] is 68.4%; in experiment [14] it was 73.1%; in experiment [15], 8.61% (active); in [16] it was 89.1%.
Consider `CN1C=CN(Cc2ccc(-c3ccccn3)nc2)[CH-]1.CN1C=CN(Cc2ccc(-c3ccccn3)nc2)[CH-]1.[Au+3]`, for which the growth in [1] is 68.5%; in experiment [2], 62.6%; in experiment [3] it was 38.6%; in experiment [4] it was 20.3%; in [5] it was 37.8%; in [6] it was 30.7%. Moreover, the growth is 32.4% in [17]; 50.7% in experiment [7]; 46.5% in [8]; 41.3% in experiment [10]; 83.5% in [11]; 67.4% in experiment [12]. Besides, the growth is 81.7% in experiment [18]; 67.6% in experiment [13]; 42.9% in experiment [14]; 6.2% (active) in experiment [15]; 11.3% in [16].
As to `COc1ccc(/C=C2\CN(Cc3cn(CCNc4ccnc5cc(Cl)ccc45)nn3)C/C(=C\c3ccc(OC)c(OC)c3)C2=O)cc1OC`, the growth in [1] is 76%; in experiment [2], 58.1%; in experiment [3], 6.39% (active); in experiment [5] it was 10.8%; in experiment [6] it was 7.74% (active); in experiment [7] it was 21.6%. The growth in experiment [8] is -19.7% (active); in experiment [10], -0.659% (active); in experiment [11] it was 80.5%; in [12] it was 8.71% (active); in [18] it was 51.4%; in experiment [13], 97.4%. For the same molecule, the growth in experiment [14] is 32.5%; in experiment [15], 0.689% (active); in experiment [16] it was -3.65% (active).
Turning to `C=C1c2nc3ccccc3n2C=C(c2ccc(Cl)cc2)N1Cc1ccccc1`, the growth in [1] was 78.2%; in experiment [2] it was 85.3%; in experiment [3] it was 90.9%; in experiment [5] it was 79.1%; in experiment [6], 71%; in experiment [17], 90.5%. Further, the growth in experiment [7] is 147%; in experiment [8], 69.7%; in experiment [9], 70.8%; in [10], 95.1%; in experiment [11], 48.2%; in experiment [12], 119%. The growth was 79% in experiment [13], 84.7% in [14], 78.9% in experiment [15] and 58.5% in [16].
With `S=C1CC(=S)NC(=S)N1`, the growth in experiment [1] was 116%; in experiment [2], 96.1%; in experiment [3] it was 103%; in experiment [4], 107%; in [5], 105%; in experiment [6], 100%. Also, the growth in experiment [17] was 94.6%; in experiment [7] it was 108%; in experiment [8], 107%; in experiment [9], 107%; in experiment [10], 96.1%; in experiment [11] it was 88%. Besides, the growth in experiment [12] is 110%; in experiment [13], 101%; in [14], 90.2%; in [15], 105%; in experiment [16], 95.3%.
`COc1ccc(-n2c(-c3ccccc3)c(-c3ccccc3)c3c(SCC(=O)N/N=C/c4ccc(Cl)cc4)ncnc32)cc1`: the growth was 105% in experiment [1]; 100% in [2]; 91.6% in experiment [3]; 83.3% in experiment [4]; 86.9% in experiment [5]; 86.7% in experiment [6]. Further, the growth was 88.4% in [17]; 104% in experiment [7]; 107% in [8]; 87% in experiment [9]; 99% in experiment [10]; 74.5% in experiment [11]. Moreover, the growth in experiment [12] was 108%; in experiment [18], 101%; in [13], 87.9%; in [14], 75.6%; in experiment [15] it was 93.4%; in experiment [16], 97%.
As for `O=C1/C(=C/c2ccccc2)Oc2ccc(O)c(I)c21`, the growth in [1] was 94.5%; in [2], 99.1%; in [3], 93%; in experiment [4], 89.6%; in [6], 86.1%; in experiment [17] it was 93.8%. Moreover, the growth in experiment [7] is 112%; in [8], 95.3%; in experiment [9], 50.8%; in experiment [10] it was 85.7%; in [11] it was 58.5%; in experiment [12], 181%. The growth was 103% in experiment [18], 78.6% in [13], 94.7% in experiment [15] and 95.6% in experiment [16].
For the molecule `Brc1cccc(-c2cc(-c3ccc4c(c3)OCCCO4)[nH]n2)c1`, the growth in experiment [1] is 29.7% [25 µM]; in experiment [2], 72.2% [25 µM]; in [3], 47.4% [25 µM]; in [4], 55.9% [25 µM]; in experiment [5], 39.1% [25 µM]; in experiment [6], 60.2% [25 µM]. Besides, the growth in experiment [17] is 43.9% [25 µM]; in experiment [7], 76.5% [25 µM]; in [8], 46.1% [25 µM]; in [9] it was 54.7% [25 µM]; in experiment [10], 62.7% [25 µM]; in [11], 60.1% [25 µM]. The growth in experiment [18] was 75.8% [25 µM]; in experiment [13], 39.6% [25 µM]; in [14] it was 70% [25 µM]; in [15], 57.5% [25 µM]; in experiment [16], 56.8% [25 µM].
Turning to `Brc1ccc(-c2[nH]ncc2-c2c[nH]c3ccccc23)cc1`, the growth in [1] is 94.9%; in [2] it was 97%; in [3], 93.9%; in experiment [4], 77.4%; in experiment [5], 100%; in [6], 91.7%. Further, the growth in [17] was 89.7%; in experiment [7], 107%; in [8] it was 109%; in [10], 88.5%; in [11], 57.4%; in experiment [12] it was 129%. Also, the growth in experiment [18] is 96.5%; in experiment [13], 86.7%; in [14] it was 65.1%; in experiment [15] it was 54.7%; in experiment [16], 70.3%.
For the molecule `CCN(CC)c1ccc2[nH]c3c(C(N)=O)cc(=O)c(=O)c=3oc2c1`, the growth in [1] is 1.73% (active); in experiment [2] it was 17.6%; in experiment [3] it was -4.95% (active); in experiment [4], 13.4%; in [5], -84.7% (active); in [6], -24.4% (active). The growth is 3.27% (active) in [17]; 13.2% in [7]; -19.4% (active) in experiment [8]; -10.4% (active) in [9]; -4.55% (active) in experiment [10]; -28.8% (active) in [11]. Further, the growth in experiment [12] is 2.91% (active); in experiment [18] it was -8.77% (active); in experiment [13], -33.2% (active); in experiment [14] it was 46.2%; in [16], 1.5% (active).
Regarding `CNc1ccc(Br)c2c1C(=O)c1ccccc1C2=O`, the growth in experiment [1] was 98.2%; in experiment [2] it was 110%; in experiment [3] it was 103%; in [4], 94.5%; in [5], 110%; in experiment [6], 95.8%. The growth in experiment [17] was 102%; in experiment [7], 115%; in experiment [8] it was 129%; in experiment [9], 115%; in experiment [10], 102%; in [11], 86.1%. In addition, the growth in experiment [18] is 104%; in [13], 100%; in experiment [15], 86.1%; in experiment [16], 94.7%.
As to `O=C1CCCCC1(c1ccccc1)c1ccccc1`, the growth in experiment [1] is 91.3%; in experiment [2], 100%; in experiment [3], 108%; in [5], 99.1%; in [6], 99.7%; in [17], 94%. Besides, the growth is 95.6% in experiment [7]; 100% in [8]; 91.2% in [9]; 104% in experiment [10]; 98.8% in experiment [11]; 82.4% in experiment [13]. Moreover, the growth in [15] is 101%; in [16], 105%.
As to `COc1ccc(Nc2[nH]n3c(=O)cc(C)nc3c2C(N)=O)c(OC)c1`, the growth was 102% in experiment [1]; 96% in experiment [2]; 94.1% in experiment [3]; 99.7% in experiment [4]; 98.1% in experiment [5]; 84% in experiment [6]. For the same molecule, the growth in experiment [17] was 95.6%; in experiment [7] it was 109%; in [8], 94%; in experiment [9], 101%; in [10] it was 96.6%; in [11], 87.5%. Moreover, the growth was 88.2% in [12]; 96.8% in experiment [18]; 90.2% in experiment [13]; 86.1% in [14]; 101% in experiment [15]; 116% in experiment [16].
Take `CCOC(=O)CN1/C(=N/c2sc3c(c2C(=O)OCC)CCN(C(=O)OCC)C3)SC(=O)/C1=C\C(=O)OC`: the growth was 58.6% in experiment [1]; 91.5% in [2]; 85.3% in experiment [3]; 71.6% in experiment [4]; 99.7% in [5]; 92.8% in [6]. Besides, the growth in experiment [17] was 81.3%; in [7], 109%; in [8], 97.9%; in experiment [9], 93.1%; in [10], 85.7%; in [11], 73.6%. Further, the growth was 95% in experiment [18]; 86.6% in [13]; 93.3% in [14]; 27.7% in experiment [15]; 53.8% in experiment [16].
Consider `COc1ccc(C(=O)n2nc(/C=C/c3ccc(O)c(OC)c3)cc2/C=C/c2ccc(O)c(OC)c2)cc1`, for which the growth was 5.59% (active) in experiment [1]; 12.8% in [2]; 0.801% (active) in [3]; -9.28% (active) in experiment [4]; -13.3% (active) in [5]; -0.825% (active) in experiment [6]. Besides, the growth in experiment [17] was 4.5% (active); in [8], -34.1% (active); in [10], 12.8%; in [11], -1.75% (active); in [12] it was 24.7%; in experiment [18] it was 7.64% (active). Moreover, the growth in experiment [13] was 20.4%; in experiment [14], -14.8% (active); in experiment [15] it was -11.6% (active); in [16] it was -18.4% (active).
Turning to `CC(C)(C)OC(=O)NCCc1ccc(N=C=S)cc1`, the growth in [1] was 55.9%; in [2], 84.7%; in experiment [3] it was 75.4%; in experiment [5], 86.1%; in [6], 54.8%; in experiment [17], 56%. Also, the growth in experiment [7] was 69%; in [8], 53.8%; in [9], 89.7%; in [10] it was 90.6%; in [11], 62.7%; in [18], 80.3%. The values for the growth in [14], in experiment [15] and in experiment [16] were 70.2%, 30.2% and 69%, respectively.
Take `COc1ccc(-c2c(-c3cc(OC)c4c(c3)OCO4)noc2N)cc1`: the growth in experiment [1] is 14.2%; in [2], 34.4%; in experiment [3] it was 16.4%; in experiment [4], 25.6%; in experiment [5], -54.4% (active); in experiment [6], 32.7%. The growth in [17] was 15.4%; in experiment [7] it was 58.8%; in [8], 53.4%; in experiment [9], 44.6%; in [10] it was 22.9%; in experiment [11], 36.1%. The growth is 54.8% in [12]; 38.7% in experiment [13]; 23.6% in [14]; 14.1% in experiment [15]; 4.69% (active) in experiment [16].
